Source: PubChem BioAssay AID371 (SRMLSC, 2006)
Hit rate of the full screen: of about 3,300 compounds, about 280 (8.5%) were called active.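 Rule for the calls: active = mean growth inhibition over the two runs of 50% or more; inactive = mean growth inhibition under 50%.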 This excerpt belongs to a sample that is enriched for actives.

assay: A549 NSCLC cell proliferation inhibitors – ATP luminescence, human non-small cell lung line, primary screen (AID 371); details: at 10 µM, stronger effect = higher value;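 note: compound exposure lasted 72 h before the ATP read; 0% = untreated cell signal and 100% = no luminescence left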

Growth inhibition, inactive:
COc1ccc(Cn2ccnc2)cc1Br 7.92%
COC(=O)c1ccc(N2C(=O)CC(N3CCN(C(=O)c4ccco4)CC3)C2=O)cc1 (stereo not given) -5.76%
COCCCNc1nc2c(c(=O)[nH]c(=O)n2C)n1CC(O)COc1ccccc1 (stereo not given) 13.7%
O=C(NCCO)C1(c2ccccc2)CCCC1 0.3%
COc1ccc(N2C(=O)CC(N(Cc3ccc(S(N)(=O)=O)cc3)C(C)=O)C2=O)cc1 (stereo not given) 0.97%
CCc1ccc(NC(=O)CSC2=C(C#N)C(c3ccc4c(c3)OCO4)CC(=O)N2)cc1 (stereo not given) 8.25%
Cc1cc(=O)[nH]c(COc2ccccc2)n1 6.76%
CC(C)Oc1ccc(Cc2c(O)nc(NCCCN(C)C)[nH]c2=O)cc1 -4.15%
Cc1ccc(C(=O)/C=C/Nc2cccc(O)c2)cc1 37.1%
Cc1c(O)c(CN2CCCC2)cc2c1oc(=O)c1ccccc12 9.98%
COCCOC(=O)c1c(C)nc(SCC(=O)Nc2ccc(C)cc2)c(C#N)c1-c1ccco1 3.22%
O=C1C2ON(c3ccccc3)C(c3ccncc3)C2C(=O)N1c1ccc(Br)cc1 (stereo not given) -9.58%
COc1ccc(C=NCCCN2CCOCC2)cc1 2.05%
COc1ccc2c(C)nc(Nc3nc(C)cc(C)n3)nc2c1 2.87%
Cc1c(NC(=O)c2ccc(=O)oc2)c(=O)n(-c2ccccc2)n1C -1.44%
CCCCCOc1ccc(C(=O)NCC(=O)NCC(=O)OCC)cc1 36.1%
CCN(CC)C(=O)COn1c(SCC(=O)N(CC)CC)nc2ccccc2c1=O -4.27%
COc1ccc(C2=Nn3c(nnc3-c3ccccc3)SC2)cc1OC 8.86%
CC1(C)Cc2nc3sc4c(N(CCO)CCO)ncnc4c3cc2CO1 2.92%
COC(=O)C(NC(=O)c1ccccc1)(Nc1nc(C)cs1)C(F)(F)F (stereo not given) 4.51%
CCOC(=O)Cc1[nH]nc2c1C(c1cc(OC)ccc1OC)C(C#N)=C(N)O2 (stereo not given) -2.35%
CC1(C)Cc2c(C#N)c(SCCC#N)nc(N3CCOCC3)c2CS1 26.4%
CCN1CCCC1Cn1cnc2c([nH]c3ccc(C)cc32)c1=O (stereo not given) 6.64%
Cc1cc(=O)oc(C)c1C(=O)NCCN1CCOCC1 -2.84%
O=C(O)CCCCCCC1C(=O)NC(=O)N1CCC(O)C1CCCCC1 (stereo not given) -11.2%
COc1cccc(NC(=O)C2CC(=O)n3cnnc3S2)c1 (stereo not given) -2.07%
COc1ccc(OC)c(C2C(C#N)=C(N)Oc3cc(C)[nH]c(=O)c32)c1 (stereo not given) 3.98%
CCCc1nc(N2CCCC2)c(C#N)c2c1CCCC2 20.2%
OCCOCCNc1ncnc2c1cnn2-c1ccccc1 5.28%
O=C(c1ccc(F)cc1)N1CCC(N2CCCCCC2)CC1 0.08%
O=C(Nc1cccnc1)c1cccnc1 -4.29%
CCOC(=O)c1ccc(NCC(O)COc2ccccc2)cc1 (stereo not given) 31.1%
Cc1cc(C)n(CC2CC(=O)N(c3ccc(Cl)c(Cl)c3)C2=O)n1 (stereo not given) 0.6%
CC(=O)Nc1ccc(Oc2ccc3nc(C)[nH]c3c2)cc1 10.6%
N#Cc1ccc(-c2cccnc2)nc1SCC(=O)Nc1sc2c(c1C#N)CCC2 14.6%
C[C@]12CC[C@@H]3c4ccc(O)cc4CC[C@H]3[C@@H]1CC[C@@H]2OC(=O)CCC(=O)O 14.8%
CN1CCN(CCC(=O)N2c3ccccc3Sc3ccc(Cl)cc32)CC1 13.4%
COc1ccc2c(c1OC)C(=O)O[C@@H]2[C@H]1c2c(cc3c(c2OC)OCO3)CCN1C 28.5%
COc1ccc(C(=O)CSC2=C(C#N)C3(CCCCC3)C(C#N)=C(N)N2)cc1 49.2%
COc1ccc(C2=CC(c3ccc(C)cc3)n3nnnc3N2)cc1 (stereo not given) 27.9%
COc1cc2nc(-c3ccccc3)nc(N3CCCC3)c2cc1OC 2.86%
COc1cccc(NC(=O)CC2SC(=Nc3ccccc3)NC2=O)c1 (stereo not given) 19.4%
CSc1nc2sc3c(c2c2nnnn12)CC(C)(C)OC3 9.43%
COC(=O)c1ccc(C2/C(=C(\O)c3cccc(OC)c3)C(=O)C(=O)N2CCCN(C)C)cc1 (stereo not given) 1.92%
CCOC(=O)c1cc2c(=O)n3cccc(C)c3nc2n(C)c1=N 27.1%
Cn1nccc1C(=O)Nc1ccccc1C(=O)O 2.72%
CCOc1cccc(-c2nnc3sc(-c4ccc(C)cc4)nn23)c1 48.3%

Growth inhibition, active:
C=CCc1cccc(CNc2nc3ccccc3n2C(C)C)c1O 74.7%
CCC(C)n1ncn(-c2ccc(N3CCN(c4ccc(OCC5COC(Cn6cncn6)(c6ccc(Cl)cc6Cl)O5)cc4)CC3)cc2)c1=O (stereo not given) 50.3%
COC(=O)Nc1nc2ccc(Sc3ccccc3)cc2[nH]1 81.7%
CC1(C)Cc2c(C#N)c(N3CCN(C(=O)c4ccco4)CC3)nc(-c3ccco3)c2CS1 50.1%
Cc1nnc(NCc2n[nH]c(=O)c3ccccc23)c2ccccc12 69.7%
CCOC(=O)c1c(CN2CCN(CCO)CC2)n(C)c2cc(Br)c(OC)cc12 84.4%
CNCCCC12CCC(c3ccccc31)c1ccccc12 52.9%
CCCCN(CCCC)C(=O)CSc1nnc2n(C)c(=O)c3c4c(sc3n12)CCCC4 70%
COc1ccc(OC)c(NS(=O)(=O)c2ccc(N3CCCC3=O)cc2)c1 62.5%
N#CC1=C(N)NC(SCc2ccc(Cl)cc2)=C(C#N)C12CCCCC2 91%
CCOc1cc2nc(-c3ccc(OC)c(OC)c3)nc(N3CCOCC3)c2cc1OC 66.5%
c1ccc(CN2CCN(c3ncnc4c3[nH]c3ccccc34)CC2)cc1 63%
Cc1ccc2[nH]c3c(N4CCN(Cc5ccccc5)CC4)ncnc3c2c1 80.6%
